# Measured values taken from PubChem BioAssay AID372 (MTDP, 2006).
# Among all 100,000 compounds or so, about 770 (0.77%) were called active. No stated cut-off is given here; in the data, active means inhibition above about 50%; inactive means the rest. The entries come from a sample that favours actives as a whole.
# Molecular target: Gag-Pol polyprotein (Human immunodeficiency virus type 1 group M subtype B (isolate HXB2)) (UniProt P04585)
# Test: RNase H inhibition, HIV 1 Gag Pol polyprotein, FRET biochemical assay, screening (AID 372)
# Conditions: HIV-1 RT RNase H, FRET RNA/DNA substrate fluorescence; at 10 µM; hits give high values
row,Structure (SMILES),inhibition
1,CCC(Oc1ccccc1)C(=O)Nc1cc(Cl)ccc1OC (stereo not drawn),56% (active)
2,O=C(CCc1ccccc1)Nc1cc(C(=O)O)cc(C(=O)O)c1,36% (inactive)
3,CCc1c(C)sc(NC(=O)c2ccncc2)c1C(=O)OC,73% (active)
4,O=C(N1CCN(C(c2ccccc2)c2ccccc2)CC1)C12CC3CC(CC(C3)C1)C2,25% (inactive)
5,CCOC(=O)c1ccc(NC(=O)Nc2nc(-c3ccccc3)cs2)cc1,0% (inactive)
6,S=C(NCCC(c1ccccc1)c1ccccc1)Nc1ccc(Cl)cc1Cl,12% (inactive)
7,COC(=O)C1=C(C)N(Cc2ccccc2)C(=O)/C1=C\c1cccs1,4% (inactive)
8,COc1ccccc1/C=C1\SC(NC(C)=O)=NC1=O,17% (inactive)
9,O=C(COC(=O)c1ccc2c(c1)OCCO2)c1ccc(-c2ccccc2)cc1,14% (inactive)
10,COc1cc(/C=C2\C(=O)N(c3ccc(S(N)(=O)=O)cc3)N=C2C)cc(Br)c1OCc1ccccc1,16% (inactive)
11,CCN(CC)c1nc(-c2ccccc2)c2cc(Cl)ccc2n1,12% (inactive)
12,Cc1cc(Br)ccc1N1C(=O)c2ccc(-c3nc4ccccc4c(=O)o3)cc2C1=O,59% (active)
13,Cc1cc2ncn(CC(O)COc3ccc(C(=O)O)cc3)c2cc1C (stereo not drawn),0% (inactive)
14,C=CCc1cccc2cc(C(=O)N3CCCCC3)c(=O)oc12,1% (inactive)
15,CCOC(=O)C1=C(C)N=c2s/c(=C\c3ccc(-c4ccc(C)c([N+](=O)[O-])c4)o3)c(=O)n2C1c1ccc(OC)c(OC)c1 (stereo not drawn),18% (inactive)
16,COc1cc([N+](=O)[O-])ccc1NC(=O)c1cc(Cl)ccc1Cl,22% (inactive)
17,COc1cc(/C=C2/C(=O)NC(=O)N(Cc3ccco3)C2=O)ccc1OCC(N)=O,0% (inactive)
18,O=C1N=c2ccc(Br)cc2=C1c1sc(=S)n(-c2ccc(Cl)cc2)c1O,51% (active)
19,COc1ccc(OC)c(N(CC(=O)NCC(C)C)S(C)(=O)=O)c1,0% (inactive)
20,COc1ccccc1-n1c(C=C2C(=O)N(Cc3ccccc3)c3ccccc32)nc2ccccc2c1=O,9% (inactive)
21,COc1cc(/C=C/C(=O)c2c(-c3ccccc3)c3cc(Cl)ccc3[nH]c2=O)cc(OC)c1OC,3% (inactive)
22,Cc1cc(/C=N/NC(N)=S)c(C)n1-c1ccc(Cl)cc1,23% (inactive)
23,COc1ccc(CN2CCN(Cc3ccccc3C(F)(F)F)CC2)cc1Br,4% (inactive)
24,O=C(NC(=S)Nc1ccc(Cl)c([N+](=O)[O-])c1)c1ccc(-c2ccccc2)cc1,13% (inactive)
25,COc1ccc(Nc2ccc(C(F)(F)F)cc2[N+](=O)[O-])cc1,7% (inactive)
26,CCC(=O)Nc1ccc(NC(=S)NC(=O)c2cccc(F)c2)cc1,11% (inactive)

row,Structure (SMILES),inhibition
1,COc1ccc(C(=O)NC(=S)Nc2ccc(-c3nc4ccccc4[nH]3)cc2)cc1[N+](=O)[O-],60% (active)
2,Cc1cc(Br)ccc1N1C(=O)/C(=C/c2cccs2)C(=O)NC1=S,16% (inactive)
3,Ic1cccc(-c2nc(-c3cccnc3)no2)c1,55% (active)
4,COc1cc(OC)cc(C(=O)Nc2cccc(-c3nc4ccccc4s3)c2)c1,5% (inactive)
5,CCOc1cc(C(=S)N2CCC(C)CC2)ccc1O,50% (active)
6,Clc1ccc(COc2ccc(/C=N/n3cnnc3)cc2)c(Cl)c1,3% (inactive)
7,COc1ccccc1-n1c(O)c(C=C2C=Nc3ccccc32)c(=O)[nH]c1=S,7% (inactive)
8,CCOc1cc(CN2CCN(c3ccccn3)CC2)ccc1O,15% (inactive)
9,CC(C)COc1ccc(C(=O)Nc2ccc(-c3nc4ccccc4o3)cc2)cc1,64% (active)
10,Cc1ccc(-n2nc3cc(C)c(NC(=O)/C=C/c4cccc([N+](=O)[O-])c4)cc3n2)cc1,12% (inactive)
11,O=C(/C=C/c1cccc([N+](=O)[O-])c1)Nc1ccc(-c2nc3ccccc3o2)cc1,54% (active)
12,CN1C(=O)S/C(=C/c2ccc(Sc3ccccc3)o2)C1=O,52% (active)
13,Cc1ccc(CNC(=O)C(=O)NCC2CCCO2)cc1 (stereo not drawn),9% (inactive)
14,COc1ccc(Cl)cc1C(=O)Nc1sc(C)c(C)c1C#N,74% (active)
15,CCOC(=O)c1ccc(N=Cc2ccc3c(c2)OCO3)cc1,4% (inactive)
16,O=C(NC(=S)Nc1cc(-c2nc3ccccc3s2)ccc1Cl)c1ccc(Cl)cc1,33% (inactive)
17,O=C(Nc1ccc(Cl)cc1Cl)c1ccc(-c2ccccc2)cc1,0% (inactive)
18,O=C(Nc1ccc(S(=O)(=O)N2CCCCCC2)cc1)c1cccc([N+](=O)[O-])c1,9% (inactive)
19,O=C(Nc1ccc(I)cn1)C12CC3CC(CC(C3)C1)C2,7% (inactive)
20,Oc1ccc2ccccc2c1CN1CCOCC1,7% (inactive)
21,CCCCOc1ccc(C(=O)Nc2ccc3c(c2)C(=O)c2ccccc2C3=O)cc1,40% (inactive)
22,CCc1c(C)c2ccc(OCc3ccccc3)c(C)c2oc1=O,16% (inactive)
23,COc1ccc(/C=C/C(=O)Oc2ccc3c(c2)C(C)=CC(C)(C)N3)cc1,16% (inactive)
24,CSCCC(NC(=O)c1ccccc1)C(=O)OCC(=O)Nc1cc(C)on1 (stereo not drawn),11% (inactive)
25,COc1ccc(/C=N/OCC(=O)N2CCN(C(c3ccccc3)c3ccccc3)CC2)cc1OC,45% (inactive)
26,CSc1nc2ccccc2n1CCOc1ccc(C)cc1,8% (inactive)

row,Structure (SMILES),inhibition
1,C=CCc1cccc2cc(C(=O)NNC(=O)CC#N)c(=O)oc12,54% (active)
2,O=C1NC(=O)N(c2cccc(F)c2)C(=O)/C1=C/c1cccn1-c1ccc(Br)cc1,54% (active)
3,Cc1ccc(C2(C)N(O)C(C)C(c3ccccc3)=[N+]2[O-])cc1 (stereo not drawn),0% (inactive)
4,Clc1ccc(Oc2sc(Nc3cccc(Cl)c3)nc2-c2ccccc2)cc1,21% (inactive)
5,O=[N+]([O-])c1cccc(-n2nncc2C23CC4CC(CC(C4)C2)C3)c1,19% (inactive)
6,Cc1ccc(S(=O)(=O)/N=C2/C=C(Sc3nnnn3-c3ccccc3)C(=O)c3ccccc32)cc1,43% (inactive)
7,COc1cc(C=Nc2cccc(Cl)c2C)ccc1OC(C)=O,11% (inactive)
8,CC1(C)OC(=O)C(=Cc2ccc(I)o2)C(=O)O1,53% (active)
9,O=C1CCCC2=C1C(c1ccccc1Cl)Nc1ccc(C(=O)c3ccccc3)cc1N2 (stereo not drawn),1% (inactive)
10,Oc1c(Br)cc(Cl)cc1/C=C/c1ccc2cccc(O)c2n1,15% (inactive)
11,O=C1NN(c2ccccc2)C(=O)/C1=C/c1ccc(-c2cccc([N+](=O)[O-])c2)o1,31% (inactive)
12,Cn1c(/C=C/c2ccc(Br)cc2)c([N+](=O)[O-])c(=O)n(C)c1=O,6% (inactive)
13,COc1ccc2ccccc2c1-c1cc(C(=O)N/N=C/c2ccc(C)cc2)[nH]n1,13% (inactive)
14,Cc1ccc(NC(=O)c2ccc3c(c2)C(=O)N(c2ccc([N+](=O)[O-])cc2)C3=O)cc1,17% (inactive)
15,O=C(NC1CCCCC1)c1cccc(C(F)(F)F)c1,11% (inactive)
16,CN(C(=O)c1ccc(Cl)cc1Cl)c1ccccc1,1% (inactive)
17,COCCCNC(=O)CN(c1ccc(OC)cc1OC)S(C)(=O)=O,9% (inactive)
18,CC(c1ccccc1)C1CC(=O)N(c2ccc(I)cc2)C1=O (stereo not drawn),54% (active)
19,O=C(CSc1nc2ccccc2s1)Nc1ccc(F)c(Cl)c1,23% (inactive)
20,O=C(Cn1cc(/C=C2/C(=O)NC(=O)N(c3cccc(F)c3)C2=O)c2ccccc21)Nc1ccccc1,46% (inactive)
21,O=C1/C(=C/c2cccc(O)c2)SC(=S)N1c1cccc(Cl)c1,19% (inactive)
22,Cc1ccc(-n2nc3cc(C)c(NC(=O)c4ccc([N+](=O)[O-])cc4Cl)cc3n2)cc1,0% (inactive)
23,CC(=O)Nc1nc(-c2ccccc2)nc(C)c1C(C)=O,6% (inactive)
24,O=C(Nc1ccc2oc(-c3ccc(F)cc3Cl)nc2c1)c1cc(Cl)ccc1Cl,18% (inactive)
25,Cc1c(Cl)c(=O)oc2cc(OCC(=O)c3ccc(Cl)cc3)ccc12,50% (active)
26,COc1ccc(O)c(CN2CCCCC2)c1,4% (inactive)

row,Structure (SMILES),inhibition
1,O=C(Nc1ccc2ccccc2c1)C1CCCCC1,2% (inactive)
2,N#C/C(=C\c1cccc([N+](=O)[O-])c1)c1nc(-c2cccc([N+](=O)[O-])c2)cs1,6% (inactive)
3,Cc1ccc(/C=C/C(=O)NC(=S)Nc2ccc(S(=O)(=O)N=C(N)N)cc2)cc1,63% (active)
4,Cc1cc(Cl)ccc1OCC(=O)Nc1ccccc1C(N)=O,7% (inactive)
5,O=C(/C=C/c1ccccc1)NC(=S)Nc1ccc(Br)cn1,21% (inactive)
6,COc1ccc(-c2csc(/C(C#N)=C\Nc3cccc(Cl)c3Cl)n2)cc1OC,51% (active)
7,COC(=O)c1ccc(NC(=O)c2ccc3c(c2)C(=O)N(c2ccc([N+](=O)[O-])cc2)C3=O)cc1,52% (active)
8,Cc1cccc(NC(=O)/C(C#N)=C\c2cc(C)n(-c3ccc(C)c(C)c3)c2C)c1,10% (inactive)
9,O=C(Cc1ccc(Cl)cc1)Nc1ccc2nn(-c3ccc(F)cc3)nc2c1,41% (inactive)
10,COc1ccc(N2C(=O)/C(=C/c3ccc(O)c(OC)c3)SC2=S)cc1,26% (inactive)
11,CCOC(=O)c1c2c(n(-c3ccccc3)c1C)C=C(Br)C(=O)C2=O,58% (active)
12,Cc1cc(/C=N/NC(=O)c2cc(Br)c(O)c(Br)c2)c(C)n1-c1cccc([N+](=O)[O-])c1,15% (inactive)
13,O=C(NN=C1CCCCC1)C(=O)Nc1ccc(F)cc1,8% (inactive)
14,Cc1ccc(C)n1-c1ccc(C(=O)O)c(Cl)c1,16% (inactive)
15,CCOC(=O)c1sc(NC(=O)/C=C/c2cccc([N+](=O)[O-])c2)nc1C,6% (inactive)
16,O=C1NC(=S)S/C1=C\c1cccc(OS(=O)(=O)c2ccc([N+](=O)[O-])cc2)c1,57% (active)
17,O=C1NC(=S)N(c2cccc(Cl)c2Cl)C(=O)/C1=C/c1ccc(Cl)cc1,10% (inactive)
18,COc1ccc(C(=O)NC(=S)Nc2ccc3oc(-c4cccc(F)c4)nc3c2)cc1[N+](=O)[O-],41% (inactive)
19,Cc1ccc(N=Cc2ccco2)c(C)c1,29% (inactive)
20,O=C(Cn1c(NCCO)nc2ccccc21)c1cccc2ccccc12,21% (inactive)
21,CC(Oc1ccc(/C=C2/SC(=O)NC2=O)cc1)C(=O)O (stereo not drawn),10% (inactive)
22,COc1ccc(CNC(=O)C(=O)Nc2cc(C)ccc2OC)cc1,30% (inactive)
23,Cc1cccc(-n2sc3c(c2=S)-c2ccccc2NC3(C)C)c1C,10% (inactive)
24,Cc1cc(-c2ccc(/C=C3/C(=O)NC(=O)N(Cc4ccco4)C3=O)o2)ccc1Br,58% (active)
25,Cc1cccc(N2C(=O)c3ccc(-c4nc5ccccc5c(=O)o4)cc3C2=O)c1C,10% (inactive)
